About 10 (0.005%) of roughly 200,000 compounds were called active. Roughly 8% stayed inconclusive and do not appear here. Calls come from the whole dose curve; as a rule, active = well fitted inhibition curve with a large enough effect; inconclusive = small, poorly fitted or top-dose-only effect, or effect the other way, or another doubt; inactive = no such curve, though single readings can be large or run the other way. A selection follows.
target: Lysosomal alpha-glucosidase (Homo sapiens) (UniProt P10253); assay: qHTS Assay for Inhibitors of Human alpha-Glucosidase as a Potential Chaperone Treatment of Pompe Disease; conditions: purified human GAA, 4-MU-alpha-glucoside fluorescence; series mostly up to 76.9 µM; activity change, negative = inhibition: at the top concentration;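 note: plate controls were uninhibited enzyme wells for no effect and no-enzyme background for full effect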
Method in brief: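 AC50 values come from Hill fits of compound titrations (up to 77 uM) against 4 nM human enzyme. Substrate 4-methylumbelliferyl-alpha-D-pyranoside at 400 uM, pH 5.0 citrate buffer, 20 min room temperature; fluorescence Ex 365/Em 440 after alkaline stop.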

Activity change, negative = inhibition, inactive:
O=C1Oc2ccccc2C(=O)/C1=C/c1ccccc1O 9.02%
Cc1ccc(S(=O)(=O)N2CCOCC2)cc1C(=O)OC1CCCCC1=O (centres undefined) -13.9%
N#CC1=C(N)Oc2c(ccc3cccnc23)C1c1ccncc1 (centres undefined) -8.01% [at 15.4 µM]
COC(=O)c1sccc1NN1C(=O)c2ccccc2C1=O -1.37%
CCc1ccc(-n2c(SCc3cc(=O)n4cc(Br)ccc4n3)nc3[nH]ncc3c2=O)cc1 -9.36%
O=C(c1ccc(F)cc1)n1c(=S)nc2ccccn21 -7.36%
COc1ccc(CN2CCCC(C(=O)c3ccc(Cl)cc3)C2)cc1Cn1cncn1 (centres undefined) -8.23%
CS(=O)(=O)c1ccc2nnn(OCC(=O)Nc3cccc(C#N)c3)c2c1 -3.63%
CCOC(=O)c1ccc(NNC(C)=O)c([N+](=O)[O-])c1 9.25%
COc1ccc(OC)c(NC(=O)CN(Cc2ccc(Cl)cc2)S(C)(=O)=O)c1 -6.41%
O=C(N/N=C/c1ccccn1)c1cccnc1 -6.66% [at 15.4 µM]
CCOC(=O)c1cnc2c(c(C)nn2CC)c1Cl 2.22%
CCc1nc(C)cn1S(=O)(=O)c1cc([N+](=O)[O-])ccc1Cl 3.68%
O=[N+]([O-])c1ccc(F)cc1Oc1nc(-c2cccnc2)nc2ccccc12 1.6%
COc1ccc(/C=C/C2=CC(C)(C)NC(=S)N2)c(OC)c1 -10.3%
COc1ccccc1C1CCN(C(=S)Nc2ccc(Br)cc2)CC1 -8.72% [at 15.4 µM]
Cc1ccc(-c2nn(-c3cccc(F)c3)cc2CNCCc2ccncc2)o1 -3.04%
Brc1ccc2nc(N3CCCC3)sc2c1 -7.16%
COc1ccc(Cl)cc1N(CC(=O)N1CCCCC1)S(C)(=O)=O -2.73%
Cn1nc(C(F)(F)F)cc1-c1ccc(/C=C(\C#N)C(=O)c2cccc(C(F)(F)F)c2)s1 -13.5%
COc1ccc(C(=O)Nc2ccc(NC(=O)C(C)C)nc2)cc1 10.4%
CC1Cc2ccccc2N1C(=O)CSc1nnc(C2CC2)n1C (centres undefined) -3.65%
Cc1nnsc1C(=O)NCc1c(F)cccc1Cl -5.04%
Cc1cc(Cl)ccc1NNC(=O)c1snnc1C -0.766%
COc1cc(C)c(S(=O)(=O)N2CCOCC2)c(C)c1C 5.9%
COc1ccccc1/C=C/C=N/NC(=O)CN1CCN(Cc2ccccc2)CC1 -13.8%
Cc1ccc(NC(=O)CSc2nnc(CNC(=O)c3ccccc3F)o2)cc1 6.34%
COc1cccc(NCCC(=O)c2cccc([N+](=O)[O-])c2)c1 3.03%
CC(C)N(Cc1ccccc1)C(=O)COC(=O)c1cnccn1 2.14%
O=C1Nc2ccc([N+](=O)[O-])cc2C1=Nc1cccc(CO)c1 7.58%
COc1cc(/C=C2/C(=O)ON=C2C)ccc1OCc1cccc(F)c1 3.02%
CCCCS(=O)c1snnc1C (centres undefined) 7.98%
COc1ccc(-c2nc(N)sc2C2(O)C(=O)Nc3c(Br)cc(F)cc32)cc1OC (centres undefined) -1.75%
COc1ccccc1NC(=O)c1cc(Cl)nc2ccccc12 -0.703% [at 15.4 µM]
Cc1c(C(=O)Nc2ccccc2)sc2nc3n(c(=O)c12)CCCCC3 -0.732%
Cc1noc(C)c1COc1ccc2ccc(=O)oc2c1 2.21%
O=C(CO/N=C/c1ccc(OC(F)F)cc1)NCc1ccc(F)cc1 -1.64%
COCc1cc(=O)[nH]c(-c2ccc(C(F)(F)F)cc2)n1 -0.699%
CC1CC(C)CN(C(=O)CSc2ccsc2[N+](=O)[O-])C1 (centres undefined) -9.98%
O=C(c1ccc(=O)oc1)N1CCC(C(O)(c2ccccc2)c2ccccc2)CC1 2.64%
O=C(/C=C/c1ccccc1[N+](=O)[O-])OC1CCCCC1=O (centres undefined) 0.967%
CCOc1ccc(C(CC(=O)O)n2cnnn2)cc1OC (centres undefined) 4.13%
Cc1cc(=O)[nH]c(S)c1C#N 1.79% [at 15.4 µM]
Cc1c(Cl)cccc1NC(=S)N(Cc1ccccc1)Cc1cccnc1 1.69%
C=C(C)CNC(=S)Nc1ccc(S(=O)(=O)Nc2cnc3ccccc3n2)cc1 -14.1%
N/C(=N\OC(=O)Cc1ccc([N+](=O)[O-])cc1)c1ccccn1 -2.82%
COc1cccc(OC)c1CN(C)C(=O)c1cnccc1C(F)(F)F -1.85% [at 15.4 µM]
CCS(=O)(=O)C1=NSC2=NC(=O)/C(=C\c3cc(C)n(-c4cccc(OC)c4)c3C)C(=N)N21 -5.46%
CC1CC(=O)Nc2ccccc2N1S(=O)(=O)c1cccs1 (centres undefined) -6.42%
Cc1nc(N2CCCCC2)sc1C=O -3.97%
Cc1cc(C)nc(NC(=O)/C=C/c2ccc(Cl)cc2)n1 -23.8%
COc1ccc(N2C(=O)C3C(C2=O)C(C(=O)c2ccccc2)N2CCCC32)cc1 (centres undefined) -6.45% [at 15.4 µM]
Cc1ccc(OC(=O)c2c(C)nn(-c3ccccc3)c2C)cc1 3.81%
NS(=O)(=O)c1ccc(NC(=O)COC(=O)CCc2c[nH]c3ccccc23)cc1 3.96%
COc1ccc(CN(Cc2ccc(OC)cc2)C(=O)c2cccs2)cc1 0.0908%
CCC(=O)N(Cc1cc2ccccc2[nH]c1=O)c1ccc(OC)cc1 -0.638%
O=C(Nc1cccnc1)c1cccc(S(=O)(=O)N2CCCC2)c1 5.11%
CCOC(=O)NNc1cc(C(F)(F)F)ccn1 -7.1% [at 15.4 µM]
CN(C)c1ccc(/C=C/C(=O)c2ccc(O)cc2)cc1[N+](=O)[O-] -8.53%
COC(=O)c1noc(C)c1-c1ccnn1C(=O)c1ccc(Cl)cc1 -10.5%
CN(CCC1CCOCC1)Cc1cn[nH]c1-c1ccc(-c2ccccc2)cc1 -10.9%
CCOC(=O)C1CCN(c2ncnc3c2c(-c2ccccc2)cn3-c2ccc(C)cc2)CC1 1.29%
CCOC(=O)c1sc(NC(=O)CSc2nc(O)c(Cc3ccccc3)c(=O)[nH]2)nc1C -4.75%
Cc1cc(=O)oc2c(C(=O)c3ccccc3)c(OCC(N)=O)ccc12 7.98%
Cc1cc(C)cc(OCC(=O)O/N=C(\N)Cc2ccc([N+](=O)[O-])cc2)c1 -14.2%
COC(=O)c1cc(NC(=O)c2ccco2)ccc1N1CCOCC1 5.5%
CCc1ccc(NC(=O)N2CCN(c3ccccc3)CC2)cc1 0.27%
C=CCN(c1ccccc1C(=O)NCC(=O)OCC)S(=O)(=O)c1ccc(C)cc1 -5.41%
CNC(=O)COC(=O)c1cc(-c2ccc(OC)cc2)nc2ccccc12 1.14%

Source: PubChem BioAssay AID1466 (National Center for Advancing Translational Sciences (NCATS), 2008)
